# Measured values published in PubChem BioAssay (EPA / NIEHS).
# Inconclusive results are not listed. The source made the active and inactive calls. The calls were made as follows, unless noted: active = hit-call score of the fitted dose curve at least 0.9, where 1 is the maximum; inactive = score below 0.9.
# Experiments:
# [1] = CCTE_Mundy_HCI_Cortical_NOG_NeuronCount: CCTE's Neurite Outgrowth Assay in rat cortical cells for Neuron Count, Mundy Lab (AID 2284236; active = hit-call score of the fitted dose curve at least 0.9, where 1 is the maximum;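 also: neurons counted by imaging betaIII-tubulin and Hoechst stained cortical cells; cells exposed to compound for about 48 hours before fixation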)
# In short: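 Read-out: neuron number by high-content imaging of betaIII-tubulin (Alexa Fluor-488) and Hoechst-labelled rat primary cortical cells.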
# [2] = CCTE_Mundy_HCI_Cortical_NOG_BPCount: CCTE's Neurite Outgrowth Assay in rat cortical cells for Branch Point Count, Mundy Lab (AID 2284237);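 as to AC50: branch points counted about two days after chemical exposure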
# In short: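 Measured 50.33 h after dosing, this morphology endpoint uses rat primary cortical cultures labelled for betaIII-tubulin. Branch points are quantified by high-content imaging, with DMSO as negative control and baseline.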
# [3] = CCTE_Mundy_HCI_Cortical_Synap_Neur_Matur_NeuronCount: CCTE's Synaptogenesis and Neurite Maturation Assay in rat cortical cells for Neuron Count, Mundy Lab (AID 2284242; active = hit-call score of the fitted dose curve at least 0.9, where 1 is the maximum;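 as to AC50: neuron number from Hoechst nuclei and MAP2 staining by high-content imaging; hits reduce neuron count versus DMSO baseline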)
# In short: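 Imaging-based neuron count in rat cortical cultures after chemical exposure from DIV 7 to DIV 12, with AraC added at DIV 5. Activity is fitted relative to DMSO.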
# [4] = UKN4_HCS_LUHMES_cell_viability: Viability Assessment in the University of Konstanz (UKN) Leist Lab Neurite Outgrowth Assay in human LUHMES cells (UKN4) (AID 2284232)
# In short: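 Human dopaminergic-model LUHMES neurons were exposed to chemicals for 24 h after a 2-day differentiation. Viability was scored by imaging Hoechst H-33342 staining, with activity fitted in both directions relative to DMSO controls.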
# [5] = UKN2_HCS_IMR90_cell_viability: Viability Assessment in the University of Konstanz (UKN) Leist Lab Neural Crest Cell Migration Assay in human induced IMR90 Pluripotent Stem Cells (UKN2) (AID 2284233);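 also: viability of neural crest cells differentiated from IMR90 iPSC measured by calcein-AM fluorescence imaging; cells exposed to compound for 24 h after a 24 h migration phase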
# In short: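 Human IMR90-derived neural crest cells were allowed to migrate for 24 h into a cell-free zone, then exposed to test chemicals for 24 h. Calcein-AM and Hoechst staining with high-content imaging gave viability, analysed against DMSO baseline.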
# [6] = BSK_BT_Bcell_Proliferation: Viability Assessment in the BioMAP Diversity Plus: BT Assay for B cell Proliferation (AID 2284227); conditions: primary human B cells with PBMC
# In short: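 Human B cell/PBMC co-culture; test chemical added; 72 h; TCA fix (10%), 0.1% SRB stain, A560 for total protein as a proliferation read-out; positive-direction fit vs DMSO baseline.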
# [7] = read-out: Interleukin 6 (IL6), IL6 (gene 3569); assay: BSK_BT_xIL6: BioMAP Diversity Plus: BT Assay for Interleukin 6 (IL6) Biomarker Activity (AID 2284228); conditions: primary human B cells with PBMC
# In short: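 Secreted IL-6 in the primary human B cell plus PBMC system, measured by Luminex at 24 h post-chemical, DMSO as baseline. Alamar Blue viability: 75,000 cells/well, chemical 1 h before SEB/TSST-1 (20 ng/mL each), 90 h, then 6 h dye.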
# [8] = read-out: Interleukin 17A (IL17A), IL17A (gene 3605); assay: BSK_BT_xIL17A: BioMAP Diversity Plus: BT Assay for Interleukin 17A (IL17A) Biomarker Activity (AID 2284229); conditions: primary human B cells with PBMC
# In short: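 Luminex xMAP quantification of secreted IL-17A after 24 h chemical exposure of a primary human B cell/PBMC co-culture. Signal increases fitted relative to DMSO negative control.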
# [9] = read-out: Tumor necrosis factor (Homo sapiens) (UniProt P01375); assay: BSK_BT_xTNFa: BioMAP Diversity Plus: BT Assay for Tumor necrosis factor alpha (TNF-alpha) Biomarker Activity (AID 2284230); conditions: primary human B cells with PBMC
# In short: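 Read-out: Luminex xMAP quantitation of secreted TNF-alpha from a B cell/PBMC co-culture 24 h after compound addition. Signal analysed relative to DMSO vehicle, positive fitting direction.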
# [10] = read-out: Vascular cell adhesion molecule 1 (VCAM1), VCAM1 (gene 7412); assay: BSK_MyoF_VCAM1: BioMAP Diversity Plus: MyoF Assay for Vascular cell adhesion molecule 1 (VCAM1) Biomarker Activity (AID 2284231); conditions: primary human lung fibroblasts
# In short: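 ELISA readout of VCAM-1 on human lung fibroblast cultures 24 hours after dosing, analyzed for signal gain relative to DMSO. Overt cytotoxicity was checked by sulforhodamine B total-protein staining in parallel cultures.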
# [11] = read-out: Collagen I, COL1A1 (gene 1277); assay: BSK_MyoF_CollagenI: BioMAP Diversity Plus: MyoF Assay for Collagen I Biomarker Activity (AID 2284238); conditions: primary human lung fibroblasts
# In short: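 Collagen I levels measured by ELISA on human lung fibroblast cultures 24 h post-dosing, with curve fitting in the positive direction relative to DMSO; SRB staining of parallel wells marked cytotoxicity.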
# [12] = read-out: Collagen III, COL3A1 (gene 1281); assay: BSK_MyoF_CollagenIII: BioMAP Diversity Plus: MyoF Assay for Collagen III Biomarker Activity (AID 2284239); conditions: primary human lung fibroblasts
# In short: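 Collagen III biomarker quantified by ELISA in human lung fibroblast cultures 24 h after dosing. Activity fitted in the positive direction against DMSO as baseline.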
# [13] = read-out: Interleukin 17F (IL17F), IL17F (gene 112744); assay: BSK_BT_xIL17F: BioMAP Diversity Plus: BT Assay for Interleukin 17F (IL17F) Biomarker Activity (AID 2284243); conditions: primary human B cells with PBMC
# In short: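 Human B cells co-cultured with PBMC; secreted IL-17F quantified by LumineX xMAP 24 hours after chemical dosing. Activity fitted in the positive direction against DMSO negative control as baseline.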
# [14] = read-out: Actin alpha 1 (ACTA1), ACTA1 (gene 58); assay: BSK_MyoF_ACTA1: BioMAP Diversity Plus: MyoF Assay for Actin alpha 1 (ACTA1) Biomarker Activity (AID 2284244); conditions: primary human lung fibroblasts
# In short: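 Measured by ELISA: alpha-smooth muscle actin in human primary lung fibroblasts 24 h after dosing, with DMSO as baseline and upward signal change as the fitted direction.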
# [15] = read-out: Interleukin 2 (IL2), IL2 (gene 3558); assay: BSK_BT_xIL2: BioMAP Diversity Plus: BT Assay for Interleukin 2 (IL2) Biomarker Activity (AID 2284245); conditions: primary human B cells with PBMC
# In short: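 Secreted interleukin-2 from human B cell/PBMC co-cultures, measured 24 h post-dosing by Luminex multiplex immunoassay. Upward-direction curve fitting against DMSO baseline.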
# [16] = read-out: Basic fibroblast growth factor (bFGF), FGF2 (gene 2247); assay: BSK_MyoF_bFGF: BioMAP Diversity Plus: MyoF Assay for Basic fibroblast growth factor (bFGF) Biomarker Activity (AID 2284246); conditions: primary human lung fibroblasts
# In short: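 In this multiplexed cell system, lung fibroblasts (human primary) receive test chemical for 24 h before ELISA detection of bFGF; DMSO defines baseline and the analysis direction is positive.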
# [17] = read-out: Collagen IV, COL4A1 (gene 1282); assay: BSK_MyoF_CollagenIV: BioMAP Diversity Plus: MyoF Assay for Collagen IV Biomarker Activity (AID 2284247); conditions: primary human lung fibroblasts
# In short: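 Activity is scored as a signal increase over DMSO in an ELISA for Collagen IV, measured on human lung fibroblasts at 24 h after chemical treatment. Cytotoxicity is checked in parallel cultures by sulforhodamine B total-protein staining.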
# [18] = read-out: Plasminogen activator inhibitor-1 (PAI1), SERPINE1 (gene 5054); assay: BSK_MyoF_PAI1: BioMAP Diversity Plus: MyoF Assay for Plasminogen activator inhibitor-1 (PAI1) Biomarker Activity (AID 2284256); conditions: primary human lung fibroblasts
# In short: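 Human lung fibroblasts (MyoF system) were exposed to test chemicals for 24 h, then PAI-1 was quantified by ELISA. Activity was fitted in the positive (signal-gain) direction relative to DMSO vehicle as baseline.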
# [19] = TAMU_HCS_1.5hr_SingleDonor1434_Cytotoxicity: Cytotoxicity Assessment using High-content Screening (HCS) Fluorescent Imaging for the Texas A&M University (TAMU) 1.5-hr Human Induced Pluripotent Stem Cell (iPSC)-derived Cardiotoxicity Assay (AID 2284234; active = hit-call score of the fitted dose curve at least 0.9, where 1 is the maximum)
# In short: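 Human iPSC-derived cardiomyocytes dosed at 0.2, 1, 10, 100 uM final (0.5% DMSO) for 90 min at 37 C. Hoechst 33342-stained nuclei counted by 10x high-content imaging; POD is EC10, a 10% drop in total cell count versus DMSO.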
# [20] = TAMU_PeakParms_SingleDonor1434_QT: Texas A&M University (TAMU) 1.5-hr Human Induced Pluripotent Stem Cell (iPSC)-derived Cardiomyocytes Calcium (Ca+2) Flux Assay for Cardiotoxicity: QT (decay-rise ratio) (AID 2284235; active = hit-call score of the fitted dose curve at least 0.9, where 1 is the maximum)
# In short: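 iPSC-derived cardiomyocytes (single donor 1434) dosed at 0.2, 1, 10, 100 uM final in 0.5% DMSO, 90 min at 37C. Ca2+ flux fluorescence decay/rise ratio; EC05 (5% increase versus DMSO) as POD, excluding beat-arrest and severe-notch data.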
# Chain of Tumor necrosis factor (Homo sapiens) (P01375 whole entry, looked up): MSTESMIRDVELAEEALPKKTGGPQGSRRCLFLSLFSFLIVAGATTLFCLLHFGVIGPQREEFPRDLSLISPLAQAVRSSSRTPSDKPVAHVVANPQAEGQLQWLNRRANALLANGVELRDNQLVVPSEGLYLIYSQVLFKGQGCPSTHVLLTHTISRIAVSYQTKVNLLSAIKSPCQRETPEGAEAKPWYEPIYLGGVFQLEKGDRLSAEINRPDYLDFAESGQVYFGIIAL
compound,measurement,setting,value
CN/C(=N\[N+](=O)[O-])NCc1cnc(Cl)s1,outcome,[1],inactive
same,outcome,[2],inactive
CC1(C)C(C=C(Cl)Cl)C1C(=O)OC(C#N)c1cccc(Oc2ccccc2)c1 (centres undefined),outcome,[2],inactive
same,outcome,[3],inactive
CCN(CC)c1nc(C)cc(OP(=S)(OC)OC)n1,AC50,[1],80.8 µM (active)
same,AC50,[2],90.6 µM (active)
same,AC50,[3],9.92 µM (active)
CCOP(=O)(OCC)Oc1nc(Cl)c(Cl)cc1Cl,AC50,[4],65.1 µM (active)
same,AC50,[5],3.19 µM (active)
same,outcome,[1],inactive
same,outcome,[2],inactive
same,outcome,[3],inactive
CS(=O)(=O)c1ccc(C(=O)C2C(=O)CCCC2=O)c([N+](=O)[O-])c1,outcome,[5],inactive
same,outcome,[2],inactive
CS(=O)(=O)c1cc(C(F)(F)F)ccc1C(=O)c1cnoc1C1CC1,outcome,[5],inactive
same,AC50,[1],9.92 µM (active)
same,outcome,[2],inactive
CC(C)(C)C(=O)C(Oc1ccc(Cl)cc1)n1cncn1 (centres undefined),outcome,[5],inactive
same,outcome,[1],inactive
same,AC50,[2],33.2 µM (active)
same,AC50,[3],11 µM (active)
CO/N=C(/C1=NOCCO1)c1ccccc1Oc1ncnc(Oc2ccccc2Cl)c1F,outcome,[5],inactive
same,AC50,[1],10.9 µM (active)
same,AC50,[2],2.55 µM (active)
same,AC50,[3],1.52 µM (active)
COC(=O)N(C(=O)N1CO[C@@]2(C(=O)OC)Cc3cc(Cl)ccc3C2=N1)c1ccc(OC(F)(F)F)cc1,AC50,[5],33.1 µM (active)
same,outcome,[2],inactive
CCNC(=O)NC(=O)C(C#N)=NOC,outcome,[1],inactive
same,outcome,[2],inactive
COCC(C)N(C(=O)CCl)c1c(C)csc1C (centres undefined),outcome,[6],inactive
same,outcome,[7],inactive
same,AC50,[8],20 µM (active)
same,outcome,[9],inactive
same,AC50,[10],20 µM (active)
same,AC50,[11],17.3 µM (active)
same,AC50,[12],26.2 µM (active)
same,AC50,[13],23.8 µM (active)
same,AC50,[14],30.9 µM (active)
same,outcome,[15],inactive
same,outcome,[16],inactive
same,outcome,[17],inactive
same,AC50,[18],20 µM (active)
CNC(=O)Oc1cccc2ccccc12,outcome,[19],inactive
same,outcome,[2],inactive
same,AC50,[3],22.9 µM (active)
Cc1c(COC(=O)[C@@H]2[C@H](/C=C(\Cl)C(F)(F)F)C2(C)C)cccc1-c1ccccc1,outcome,[5],inactive
same,AC50,[1],21.2 µM (active)
same,AC50,[2],25.9 µM (active)
same,AC50,[3],2.95 µM (active)
O=C(Nc1ccccc1-c1ccc(Cl)cc1)c1cccnc1Cl,outcome,[5],inactive
same,outcome,[1],inactive
same,outcome,[2],inactive
N#CN=C1SCCN1Cc1ccc(Cl)nc1,outcome,[2],inactive
COP(=O)(OC)O/C(C)=C/C(=O)N(C)C,outcome,[2],inactive
same,outcome,[3],inactive
COP(=S)(OC)SCn1nnc2ccccc2c1=O,outcome,[4],inactive
same,AC50,[5],32.2 µM (active)
same,outcome,[1],inactive
same,outcome,[2],inactive
C=C(C)CN(CC)c1c([N+](=O)[O-])cc(C(F)(F)F)cc1[N+](=O)[O-],AC50,[5],121 µM (active)
same,AC50,[1],50 µM (active)
same,AC50,[2],50 µM (active)
same,AC50,[3],8.46 µM (active)
CCSC(=O)N1CCCCCC1,outcome,[5],inactive
same,outcome,[1],inactive
same,outcome,[2],inactive
same,outcome,[3],inactive
O=C1C2CC=CCC2C(=O)N1SC(Cl)(Cl)Cl (centres undefined),AC50,[19],84.7 µM (active)
same,outcome,[20],inactive
